These results are taken from PubChem BioAssay AID1460 (National Center for Advancing Translational Sciences (NCATS), 2008).

The structures appear in SMILES notation. Hit rate of the full screen: of about 270,000 compounds, about 5,800 (2.1%) were called active. A call without a number means that no potency is given here. About 16% were inconclusive and are not listed. Calls follow the shape of the dose curve; as a rule, active = well fitted inhibition curve with a large enough effect; inconclusive = small, poorly fitted or top-dose-only effect; inactive = flat fitted curve, though single readings scatter. The full list was thinned out, with actives kept by preference.
Potency is read from the fitted curve at half-maximal effect.

This assay deals with Microtubule-associated protein tau (Homo sapiens) (UniProt P10636). The assay is described as follows: qHTS for Inhibitors of Tau Fibril Formation, Thioflavin T Binding. Also: nearly all actives have a fitted effect of over 55% in size. The note with it: recombinant tau K18 P301L, heparin-induced fibrillization, ThT fluorescence; series mostly up to 57.4 µM. In a few lines: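 ThT emission at 510 nm, taken 1 hr after adding 30 uM dye, quantifies aggregates formed when 20 uM heparin acts on human tau K18 P301L for 6 hr at 37 C.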
Chain of Microtubule-associated protein tau (Homo sapiens) (P10636 561-689 P618L limits assumed): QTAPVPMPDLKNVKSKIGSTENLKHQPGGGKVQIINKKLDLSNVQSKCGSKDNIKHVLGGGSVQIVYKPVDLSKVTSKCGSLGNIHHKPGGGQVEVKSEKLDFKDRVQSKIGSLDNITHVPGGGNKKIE
A general note: In qHTS, concentration-response curves come from the screen itself.
Consider `CCN1CCc2nc(NC(=O)c3cc(F)c(F)cc3Cl)sc2C1`, for which the Potency entry was “inactive”.

With `CNc1ccc(-c2nc(-c3ccco3)no2)cc1[N+](=O)[O-]`, the Potency result is “inactive”. Turning to `Cc1c(Cl)cccc1NC(=O)C(=O)NCCc1csc2nc(-c3ccccc3F)nn12`, the Potency result was “inactive”. Regarding `CCCN(C(=O)Cn1ncc2c([nH]c3ccc(C)cc32)c1=O)c1ccccc1C`, the Potency entry was “inactive”. With `Cc1ccc(-n2c(SCC(=O)Nc3cccc(F)c3)nc3c(oc4ccccc43)c2=O)cc1C`, the Potency entry was “inactive”. Turning to `CCCC(=O)Nc1ccc(C(=O)NCCCn2ccnc2)cc1`, the Potency result is “inactive”.

As for `Cc1cc(-c2n[nH]c(=S)n2/N=C/c2ccco2)n[nH]1`, the Potency result was “inactive”. As to `CN(C)/C=C1/C(=O)Nc2ccccc21`, the Potency result is “inactive”. For the compound `COc1ccc(Cl)cc1S(=O)(=O)N1CCC(c2ccncc2)CC1`, the Potency entry is “inactive”. Under `COc1cc(-c2cc3n(C)c(C)c(CCC(=O)Nc4ccc(F)cc4)c(=O)n3n2)cc(OC)c1OC` stands “inactive”; under `COc1ccccc1CN1CCC(CNC(=O)c2cnn(-c3cccc(Cl)c3)c2C2CCN(C(=O)OC(C)(C)C)CC2)CC1`, “inactive”. With `Cc1ccc2sc(NNC(=O)c3ccc4c(c3)OCCO4)nc2c1C`, the Potency is 12.6 µM (active). Turning to `O=[N+]([O-])c1ccc(N/N=C/c2ccccc2)cc1`, the Potency was 3.55 µM (active). In the case of `Cc1cccc(C)c1NC(=O)CSc1ccc([N+](=O)[O-])cn1`, the Potency entry was “inactive”. As to `CCN(CCCNC(=O)c1c(C)oc2ncn(CC(C)C)c(=O)c12)Cc1ccccc1`, the Potency entry is “inactive”. For the compound `CC(C)Cn1c(=O)c2ccccc2n2c(-c3cccc(Cl)c3)nnc12`, the Potency result was “inactive”. Regarding `Oc1ccc(N=Cc2c(O)ccc3ccccc23)cc1`, the Potency was 12.6 µM (active). As for `CC(C)(C)OC(=O)N1CCC(c2c(C(=O)N3CCc4ccccc4C3)cnn2-c2ccc(F)cc2)CC1`, the Potency result is “inactive”.

As to `Cc1ccccc1-n1c(C)cc(/C=C2\NC(=O)NC2=O)c1C`, the Potency entry was “inactive”. `CCOC(=O)C1=C(O)CSC1=Nc1cccc(Cl)c1`: the Potency entry is “inactive”. For the compound `Cc1ccc(-c2cc(-c3coc4ccccc4c3=O)c3c(n2)-c2cc(Cl)ccc2OC3)cc1`, the Potency entry was “inactive”. Take `CCOc1cc2[nH]c(=O)n(Cc3ccc(C(=O)NCCN(CC)CC)cc3)c(=O)c2cc1OCC`: the Potency entry is “inactive”. As for `c1ccc(Nc2nc(-c3ccncc3)cs2)nc1`, the Potency entry is “inactive”.

Take `O=C(CSCc1cnn(-c2ccccc2)c1-n1cccc1)NCc1ccc(Cl)cc1`: the Potency entry was “inactive”. As for `Cc1ccc(C(=O)NCCNC(=O)c2ccccc2)cc1`, the Potency result was “inactive”.

With `Oc1c(C=Nc2cccc3nsnc23)ccc2ccccc12`, the Potency was 2.24 µM (active). Take `Cc1c(/C=N/N2C(=O)C3C4C=CC(C4)C3C2=O)c2ccccc2n1C` (stereo not given): the Potency entry was “inactive”. For `COCCOC(=O)c1sc(=S)n(CCOC)c1N`, the Potency was 28.2 µM (active). Then `CC(=O)N1CCN(c2ccc(NCc3ccc(C(C)C)cc3)cc2)CC1`, with 12.6 µM (active); and `O=C(CCc1ccccc1)NCc1ccc2c(c1)CCN2C(=O)c1ccccc1`, with “inactive”. For the compound `Cc1cccc(C(=O)N2c3nc(-c4ccco4)nn3C3(CCCCC3)[C@@H]3CCCC[C@@H]32)c1`, the Potency result is “inactive”.

In the case of `O=[N+]([O-])c1cc(Cl)cc(/C=N/NC(=S)Nc2cc(S(=O)(=O)N3CCOCC3)ccc2Cl)c1O`, the Potency was 3.16 µM (active). Then `COc1ccc(C2CC(=O)N(Cc3ccccc3C)c3c2c(C)nn3-c2nc(C)cc(C)n2)c(OC)c1` (stereo not given), with “inactive”; and `COc1ccc(OC)c(CCNC(=O)CCCn2c(=O)c3cccn3c3cccnc32)c1`, with “inactive”. As for `CNC(=S)Nc1ccc([N+](=O)[O-])cc1`, the Potency result is “inactive”. Under `COc1ccc(CCNC(=O)c2cc3cccc4c3n2CC(C)S4)c(OC)c1OC` (stereo not given) stands “inactive”; under `Cc1cc(C)c(/C=C2\C(=O)Nc3ccccc32)[nH]1`, 3.16 µM (active). Under `CCOC(=O)c1cnc2[nH]c3ccccc3n2c1=O` stands “inactive”; under `CCCN(CC(=O)Nc1ccc(C(N)=O)cc1)CC(=O)Nc1ccccc1C`, “inactive”; under `Cc1cccc(C)c1Nc1c(-c2ccccc2O)nc2ncccn12`, “inactive”. Consider `O=c1c(=O)n(Cc2c(F)cccc2Cl)ccn1Cc1ccccc1`, for which the Potency entry was “inactive”. Then `OCCC1CN(Cc2ccccc2-c2ccco2)CCN1Cc1ccsc1` (stereo not given), with “inactive”; and `CC(=O)c1cc(C#N)c(N2CCCCC2)nc1C`, with “inactive”. With `CCOc1ccc(C2C(=O)N(C3CCCCC3)CC(=O)N2CCC2=CCCCC2)cc1OC` (stereo not given), the Potency entry is “inactive”. Turning to `Cc1ccc(-n2c(C)cc(/C=N\NC(=O)CC(=O)NC(C)C)c2C)cc1`, the Potency result was “inactive”.

Take `CCn1c2ccccc2c2nnc(N3CCN(c4cc(C)ccc4C)CC3)nc21`: the Potency result was “inactive”.

Regarding `CCOc1ccc2nc(N3CCCC(C(=O)Nc4cc(C)ccc4C)C3)sc2c1` (stereo not given), the Potency entry is “inactive”.

As to `COc1ccc(-c2csc(N3CCN(Cc4ccc5c(c4)OCO5)CC3)n2)cc1`, the Potency result was “inactive”.

Turning to `O=C(Nc1ccc(Oc2ccccc2)cc1)C1CCN(S(=O)(=O)c2ccc(Cl)cc2)CC1`, the Potency result was “inactive”. `O=c1c(O)c(Br)ccc2c(Br)c(O)c(O)c(O)c12`: the Potency was 3.55 µM (active). On to `CCc1ccccc1NC(=O)c1sc2nc3c(cc2c1N)CN(Cc1ccccc1)CC3`, for which the Potency result is “inactive”. `Cc1ccc(-n2ncc(C(=O)N(C)Cc3ccccc3)c2-n2cccc2)cc1`: the Potency entry was “inactive”. As to `O=C(c1cccc(Br)c1)N1CCN(Cc2cc(=O)n3nc(-c4ccccc4)sc3n2)CC1`, the Potency entry was “inactive”. Consider `CCOc1ccc(N(CC)S(=O)(=O)N2CCCC(C(=O)NCc3ccc(SC)cc3)C2)cc1` (stereo not given), for which the Potency result was “inactive”. As to `OCCC1CN(Cc2cccc(OC3CCCC3)c2)CCN1Cc1ccsc1` (stereo not given), the Potency result is “inactive”. For the compound `CC(C)c1ccc(NS(=O)(=O)c2ccc3[nH]cc(C(=O)NC4CCCC4)c(=O)c3c2)cc1`, the Potency entry is “inactive”. With `Cc1noc(/C=C/N(C)C)c1S(=O)(=O)N1CCCC(C(=O)NCc2ccco2)C1` (stereo not given), the Potency was 28.2 µM (active).

Regarding `COc1ccccc1C1/C(=C(/O)c2ccc(OC(C)C)cc2)C(=O)C(=O)N1c1cc(C)on1` (stereo not given), the Potency result was “inactive”.

Take `CC(=O)Nc1ccc(-c2csc(NC=C3C(=O)OC(C)(C)OC3=O)n2)cc1`: the Potency result was “inactive”. `Cc1ccc(-c2nnc(SCC(=O)NCc3ccccc3)nc2-c2ccc(C)cc2)cc1`: the Potency entry is “inactive”. As for `CCc1ccc(NC(=O)c2cc3c(=O)n(Cc4cccnc4)ccc3nc2C)cc1`, the Potency entry was “inactive”.

On to `Oc1cc(O)c2c(c1)OC(c1ccc(O)c(O)c1)C(O)C2` (stereo not given), for which the Potency was 14.1 µM (active). Regarding `COc1ccc(N2C(=O)CS(=O)(=O)C23C(=O)N(Cc2ccc(C)cc2)c2ccccc23)cc1Cl` (stereo not given), the Potency entry was “inactive”.

Consider `CCN(CC)c1ccc2c(Nc3ccccc3)c(C=O)c(=O)oc2c1`, for which the Potency entry is “inactive”. Take `COc1ccc(-c2csc(NC(=O)COC(=O)c3ccc(Br)o3)n2)cc1`: the Potency result was “inactive”.
